# Hits are enriched below; roughly 6.7% of the tested compounds scored in any of these assays.
# C diff growth – blocks growth of Clostridium difficile; Clostridium difficile clinical isolate growth, OD600, 24 h; hits give low values; growth activity, negative = inhibition, % at 16 µg/mL (by protocol); actives 0.25% (n = 86,000); AID 1259249;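 active = mean growth activity at or below -80% and every replicate also at or below -80%; inconclusive = mean at or below -80% but some replicate above -80%; inactive = mean growth activity above -80%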;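 note: 0% = DMSO wells and -100% = levofloxacin 16 µg/mL wells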
# Pf Dd2 growth – blocks growth of Plasmodium falciparum Dd2 parasites; P. falciparum Dd2 growth, SYBR Green, 72 h; hits give low values; activity change, % at 10 µM; actives 2.3% (n = 94,000); AID 1159554; in the data active = activity change below about -80%; inconclusive = no clear call, values can overlap the other calls
# Tcruzi prolif – T. cruzi proliferation inhibition | T. cruzi beta-gal in NIH3T3, GalScreen luminescence, 90 h | inhibition, % at 8.34 µM | actives 5.9% (n = 77,000);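 active = mean inhibition above about 93%, with at least 55% of replicates each passing it, limit read from the data, passing the limit was not always enough; inconclusive = only one of those two conditions holds; inactive = neither condition holds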
# Active calls of the source: *; ? = inconclusive; nt = no result shown; ! = not confirmed by another sample.
SMILES,C diff growth,Pf Dd2 growth,Tcruzi prolif
CN(C)c1ccc2c(c1)[C@@H]1C[C@H](CC(=O)N3CCc4ccccc4C3)O[C@@H](CO)[C@@H]1O2,-6,?,101*
OC[C@H]1[C@H](c2ccc(C#CC3(O)CCCC3)cc2)[C@@H]2CN(Cc3ccncc3)CCCCN12,-1,-6,6
CC(C)NC(=O)N1Cc2cc(C(=O)NC3CCC3)nc(-c3cccc(-c4cccnc4)c3)c2[C@@H]1CCO,-8,-62,nt
CNC[C@H]1Oc2c(NC(=O)c3ccc(-c4nccs4)cc3)cccc2C(=O)N([C@H](C)CO)C[C@@H]1C,-7,-6,5
COc1ccc(CN(C)C[C@@H]2Oc3ccc(NC(=O)CCC(F)(F)F)cc3CC(=O)N([C@@H](C)CO)C[C@@H]2C)cc1,0,9,21
CCCNC(=O)N1[C@H](C#N)[C@H](c2ccc(-c3ccccc3F)cc2)[C@@H]1CO,18,-87*,91
C[C@H](CO)N1C[C@H](C)[C@@H](CN(C)Cc2ccccc2)Oc2cc(C#CCN(C)C)ccc2S1(=O)=O,-6,-55,94
C/C=C/c1ccc([C@H]2[C@@H](CO)N(C(=O)NC3CCCC3)[C@H]2C#N)cc1,-1,18,51
CCCC(=O)N1CC2(CN(S(C)(=O)=O)C2)c2c([nH]c3cc(OC)ccc23)[C@@H]1CO,-9,-54,nt
CCCNC(=O)N1[C@@H](C#N)[C@H](c2ccc(-c3ccccc3F)cc2)[C@@H]1CO,-5,-63,34
CCCNC(=O)N1CC2(CCN(C)CC2)c2c(n(C)c3cc(OC)ccc23)[C@@H]1CO,nt,33,nt
C[C@H]1CCCCO[C@@H](CN(C)Cc2ccncc2)[C@@H](C)CN([C@@H](C)CO)C(=O)c2cc(NC(=O)Nc3cccc4ccccc34)ccc2O1,-11,-15,99*
C[C@H]1CN([C@@H](C)CO)C(=O)c2cc(NC(=O)CCCCCC(=O)Nc3ccccc3N)ccc2O[C@@H]1CN(C)Cc1ccc2c(c1)OCO2,-1,-74,nt
O=C(C[C@H]1CC[C@H]2[C@@H](COC[C@H](O)CN2C(=O)Nc2ccc(Cl)c(Cl)c2)O1)NC1CCC1,-92*,nt,-32
O=C(C[C@H]1C[C@@H]2c3cc(NC(=O)Nc4ccccc4)ccc3O[C@@H]2[C@H](CO)O1)NCc1ccccc1,1,-88*,32
C[C@@H]1CN([C@H](C)CO)C(=O)c2cccc(NC(=O)CCCCCC(=O)Nc3ccccc3N)c2O[C@H]1CN(C)Cc1ccc(C(F)(F)F)cc1,-10,-92*,nt
Fc1cccc(-c2ccc(C3[C@@H]4CN(Cc5cncnc5)C[C@H]3N4)cc2)c1 (some centres undefined),3,-86*!,nt
Cc1ccc(-c2cnc3c(c2)C(=O)N([C@H](C)CO)C[C@@H](C)[C@H](CN(C)C(=O)Cc2ccccc2)O3)cc1,-9,-11,12
COc1ccc(-c2ccccc2[C@H]2[C@@H](C#N)N(C(=O)C3CCCC3)[C@H]2CO)cc1,-3,-98*,nt
C[C@@H]1CN([C@@H](C)CO)C(=O)c2cc(NC(=O)Nc3ccc4c(c3)OCO4)ccc2O[C@@H](C)CCCCO[C@@H]1CN(C)S(=O)(=O)c1ccc(F)cc1,1,-74,44
CCCN(C)C[C@H]1OCCCC[C@H](C)Oc2ccc(NS(=O)(=O)c3ccc(Cl)cc3)cc2C(=O)N([C@H](C)CO)C[C@H]1C,2,-28,79
C[C@H](CO)N1C[C@H](C)[C@H](CN(C)Cc2ccccc2)Oc2cc(-c3ccncc3)ccc2S1(=O)=O,1,-49,85
CCC(=O)N1CC(=O)N2[C@H](CO)[C@@H](c3ccc(C#CC4CCCCC4)cc3)[C@H]2C1,48,-11,nt
C[C@H](CO)N1C[C@H](C)[C@@H](CN(C)Cc2ccncc2)OCCCC[C@H](C)Oc2ccc(NC(=O)Nc3cccc4ccccc34)cc2C1=O,-4,27,43
CCCNC(=O)C[C@@H]1C[C@H]2c3cc(NC(=O)Nc4ccc(OC)cc4)ccc3O[C@H]2[C@H](CO)O1,2,-7,42
SMILES,C diff growth,Pf Dd2 growth,Tcruzi prolif
CC(C)CC#Cc1cnc2c(c1)C(=O)N([C@H](C)CO)C[C@@H](C)[C@H](CN(C)C(=O)Cc1cccnc1)O2,1,14,52
C[C@@H]1CN([C@H](C)CO)C(=O)c2cc(NS(=O)(=O)c3ccc(Cl)cc3)ccc2O[C@@H]1CN(C)C,5,-32,nt
C[C@H]1CCCCO[C@H](CN(C)Cc2ccncc2)[C@@H](C)CN([C@@H](C)CO)C(=O)c2cc(NC(=O)Cc3ccccc3)ccc2O1,-3,-3,81
O=C(C[C@H]1CC[C@@H](NC(=O)c2cccc(F)c2)[C@H](CO)O1)Nc1nccs1,nt,10,9
CN(C)C(=O)c1ccc(-c2ccc([C@H]3[C@@H](CO)N4CCCCN(C(=O)C5CC5)C[C@@H]34)cc2)cc1,5,-23,66
COc1ccc(NC(=O)N(C)C[C@H]2OCCCC[C@H](C)Oc3ccc(NC(=O)Nc4cccc5ccccc45)cc3C(=O)N([C@H](C)CO)C[C@H]2C)cc1,3,-86*,-23
C[C@@H]1CN([C@@H](C)CO)C(=O)c2c(c3ccccc3n2C)-c2ccccc2CO[C@@H]1CN(C)S(=O)(=O)c1ccccc1,nt,-30,27
COc1cccc(-c2ccc3c(c2)[C@@H]2[C@@H](CCN2C(=O)Cc2ccccc2)[C@@H](CO)N3)c1,-28,1,17
CC(C)NC(=O)N1[C@H](C#N)[C@H](c2ccc(C#CC3CCCC3)cc2)[C@@H]1CO,1,-88*,nt
C[C@H]1CN([C@@H](C)CO)C(=O)c2cccc(NS(=O)(=O)c3ccccc3)c2O[C@H]1CN(C)Cc1ccc(C(=O)Nc2ccccc2N)cc1,6,-88*,nt
Cc1noc(C)c1S(=O)(=O)Nc1ccc2c(c1)C(=O)N([C@@H](C)CO)C[C@@H](C)[C@@H](CN(C)C(=O)Nc1ccc(C(F)(F)F)cc1)OCCCC[C@H](C)O2,3,-82*,107
C[C@@H]1CN([C@@H](C)CO)C(=O)c2cccc(NC(=O)CCCCCC(=O)Nc3ccccc3N)c2O[C@H]1CN(C)Cc1ccc(Cl)c(Cl)c1,-2,-87*,nt
O=C(C[C@@H]1CC[C@@H]2[C@H](COC[C@H](O)CN2C(=O)Nc2ccc(Cl)c(Cl)c2)O1)NCc1ccccc1,nt,7,55
COc1ccc(S(=O)(=O)N(C)C[C@@H]2OCCCC[C@@H](C)Oc3ccc(NC(=O)Nc4ccc(F)cc4)cc3C(=O)N([C@@H](C)CO)C[C@@H]2C)cc1,6,-81*,54
CCCN(C)C[C@H]1OCCCC[C@H](C)Oc2ccc(NS(=O)(=O)c3c(C)noc3C)cc2C(=O)N([C@H](C)CO)C[C@H]1C,-1,-71,18
